Results published in PubChem BioAssay AID1159580 (chemical genetic matrix, 2015).
Values joined by “and” are separate entries in the source; they are usually repeats but may differ in a detail not shown here. Identical values can stand only once. About 2,000 (36%) of roughly 5,500 compounds were called active. About 18% were inconclusive and are not listed. Rule as the data show it: active = normalized growth mostly below about 0.91 (no sharp cut-off); inconclusive = no clear call, values can overlap the other calls; inactive = mostly above about 0.92. The list shows a part of the results.

Assay: chemical genetic growth profiling, strain panel (AID 1159580);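 also: tested at 20 µM; growth read once vehicle control cultures reached saturation at 30 °C; 1 = growth at the plate median or of vehicle wells; lower values mean less growth of the strain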
Settings: S. cerevisiae deletion strains, growth OD

Measured: normalized growth

C=CCC1(C(C)CCC)C(=O)N=C(S)NC1=O (stereo unspecified)
inactive: locus YAL013W, strain DEP1, hits give low values 0.989 | locus YAL021C, strain ccr4, hits give low values 0.989 | locus YAL026C, strain drs2, hits give low values 1 | locus YAL030W, strain snc1, hits give low values 0.984 | locus YBL061C, strain skt5, hits give low values 0.975 | locus YBR009C, strain hhf1, hits give low values 1.01 | locus YBR021W, strain FUR4, hits give low values 0.982 | locus YBR023C, strain chs3, hits give low values 0.986 | locus YBR171W, strain sec66, hits give low values 0.949 | locus YBR229C, strain ROT2, hits give low values 0.994 | locus YBR231C, strain swc5, hits give low values 0.976 | locus YBR279W, strain paf1, hits give low values 0.998 | locus YCL011C, strain gbp2, hits give low values 0.974 | locus YCL016C, strain dcc1, hits give low values 1 | locus YCL029C, strain bik1, hits give low values 0.981 | locus YCL061C, strain MRC1, hits give low values 0.982 | locus YCL069W, strain vba3, hits give low values 0.99 | locus YCR088W, strain abp1, hits give low values 0.967 | locus YDL005C, strain med2, hits give low values 0.937 | locus YDL035C, strain GPR1, hits give low values 0.985 | locus YDL040C, strain nat1, hits give low values 0.973 | locus YDL074C, strain BRE1, hits give low values 1.06 | locus YDL101C, strain DUN1, hits give low values 0.979 | locus YDL134C, strain PPH21, hits give low values 0.997 | locus YDL185W, strain tfp1, hits give low values 0.958 | locus YDL192W, strain arf1, hits give low values 0.976 | locus YDR001C, strain nth1, hits give low values 0.949 | locus YDR069C, strain doa4, hits give low values 0.949 | locus YDR101C, strain arx1, hits give low values 0.988 | locus YDR137W, strain rgp1, hits give low values 0.919 | locus YDR150W, strain NUM1, hits give low values 0.994 | locus YDR159W, strain sac3, hits give low values 0.952 | locus YDR162C, strain NBP2, hits give low values 1.01 | locus YDR195W, strain ref2 0.885 | locus YDR297W, strain sur2, hits give low values 0.983 | locus YDR318W, strain mcm21, hits give low values 0.986 | locus YDR334W, strain swr1, hits give low values 0.938 | locus YDR335W, strain msn5, hits give low values 0.964 | locus YDR388W, hits give low values 0.986 | locus YDR392W, strain spt3, hits give low values 1.01 | locus YDR502C, strain sam2, hits give low values 1 | locus YEL003W, strain gim4, hits give low values 0.979 | locus YEL037C, strain rad23, hits give low values 0.974 | locus YEL061C, strain CIN8 (second series), hits give low values 0.968 | locus YEL061C, strain CIN8, hits give low values 0.988 | locus YER015W, strain faa2, hits give low values 0.957 | locus YER016W, strain bim1, hits give low values 0.987 | locus YER110C, hits give low values 0.981 | locus YER111C, strain swi4, hits give low values 0.989 | locus YER155C, strain BEM2 (second series), hits give low values 0.928 | locus YER155C, strain BEM2, hits give low values 0.988 | locus YER167W, strain BCK2, hits give low values 0.961 | locus YFR010W, strain ubp6, hits give low values 0.952 | locus YGL078C, strain dbp3, hits give low values 0.986 | locus YGL086W, strain mad1, hits give low values 0.975 | locus YGL167C, strain pmr1, hits give low values 0.962 | locus YGL173C, strain kem1, hits give low values 0.999 | locus YGL227W, strain vid30, hits give low values 0.954 | locus YGL240W, strain doc1, hits give low values 0.944 | locus YGL248W, strain PDE1, hits give low values 1 | locus YGL253W, strain hxk2, hits give low values 0.969 | locus YGR078C, strain PAC10, hits give low values 1.02 | locus YGR135W, strain pre9, hits give low values 1.02 | locus YGR229C, strain SMI1, hits give low values 1.02 | locus YGR252W, strain gcn5, hits give low values 1.03 | locus YHR013C, strain ard1, hits give low values 0.964 | locus YHR027C, strain rpn1, hits give low values 0.977 | locus YHR030C, strain SLT2, hits give low values 0.976 and 0.982 | locus YHR079C, strain IRE1 (second series), hits give low values 0.987 | locus YHR079C, strain IRE1, hits give low values 0.979 | locus YHR094C, strain hxt1, hits give low values 0.968 | locus YHR129C, strain ARP1, hits give low values 1 | locus YHR142W, strain chs7, hits give low values 0.996 | locus YHR200W, strain rpn10, hits give low values 0.965 | locus YIL066C, strain RNR3, hits give low values 0.999 | locus YIL073C, strain SPO22, hits give low values 0.934 | locus YIL125W, strain kgd1, hits give low values 0.982 | locus YIR030C, strain dcg1, hits give low values 0.978 | locus YJL092W, strain hpr5, hits give low values 0.985 | locus YJL095W, strain BCK1 (second series), hits give low values 0.975 | locus YJL095W, strain BCK1, hits give low values 1.07 and 0.994 | locus YJL115W, strain asf1, hits give low values 0.952 | locus YJL129C, strain trk1, hits give low values 0.928 | locus YJL134W, strain LCB3, hits give low values 0.979 | locus YJL154C, strain vps35, hits give low values 0.965 | locus YJL164C, strain tpk1, hits give low values 1.01 | locus YJL166W, strain qcr8, hits give low values 0.969 | locus YJL168C, strain set2, hits give low values 0.983 | locus YJL187C, strain SWE1 (second series), hits give low values 1.01 | locus YJR043C, strain POL32, hits give low values 0.978 | locus YJR066W, strain TOR1, hits give low values 0.959
